Screen size: about 13,000 compounds; about 3,200 (25%) showed an effect of 50% or more. Some of the results follow.
Each compound was assayed on P. falciparum stage V gametocytes. Settings: 48 h, 5 µM; inhibitor.
Set-up: BacTiter-Glo ATP luminescence viability of purified stage V gametocytes in 384-well plates, per cent inhibition versus DMSO
`CC(C)C1C(O)=C(c2ccc3ccccc3c2)C(=O)N1Cc1cccc(F)c1` (stereo not shown) [TCMDC-141811] was tested, and the “% Inhibition” value was 28.08%.
For `COc1ccc2nccc([C@@H](O)CN3CCC(NCc4ccc5nsnc5c4)CC3)c2c1` [TCMDC-140928], the “% Inhibition” value was 4.203%.
`CC(=NO)C1=C(O)C(c2ccccc2)N(c2ccccc2)C1=O` (stereo not shown) [TCMDC-131673] was tested, and the “% Inhibition” value was 13.72%.
For `COc1ccc(CNCC(C)(C)c2nc(-c3ccc(Cl)c(O)c3)c(-c3ccncc3)[nH]2)cc1` [TCMDC-140538], the “% Inhibition” value was -60.58%.
`Cc1oc(-c2ccc(Cl)cc2)cc1C(=O)NCCC1CCN(CCCCCNC(=O)/C=C/c2ccc(Cl)c(Cl)c2)CC1` [TCMDC-140009] was tested, and the “% Inhibition” value was 105.7%.
In the case of `COc1cc(Cc2cnc(N)nc2N)ccc1OCc1cccc(Oc2ccccc2)c1` [TCMDC-138681], the “% Inhibition” value is reported as -11.55%.
With `O=C(CSc1nc(-c2ccccc2Cl)ns1)Nc1cccc(F)c1` [TCMDC-124549] the “% Inhibition” value was 39.34%.
With `CCn1cc(CN2CCCC(C(=O)Nc3ccc(-c4nc5ccccc5[nH]4)cc3)C2)cn1` (stereo not drawn) [TCMDC-124674] the “% Inhibition” value was -65.71%.
With `Cc1cc(C(=O)Nc2ccc3c(c2)CCN3C2CCN(Cc3csc4ccccc34)C2)no1` (stereo not shown) [TCMDC-135082] the “% Inhibition” value was 15.45%.
With `COc1ccc2nccc([C@@H](O)CN3CCC(NC(=O)/C=C/c4ccnc5ccccc45)CC3)c2c1` [TCMDC-141103] the “% Inhibition” value was 15.04%.
`COc1ccc(Cc2cnc3nc(N)nc(N)c3c2C)cc1OC` [TCMDC-138057] was tested, and the “% Inhibition” value was 6.807%.
With `CCNCCCC(C)Nc1ccnc2cc(Cl)ccc12` (stereo not drawn) [TCMDC-125876] the “% Inhibition” value was 27.58%.
In the case of `Cc1nnc2c(NC(=O)NC3CCCC3)cc3ccc(-c4cccc(CN(C)C)c4)cc3n12` [TCMDC-136731], the “% Inhibition” value is reported as 62.95%.
With `COCCNCc1ccc(-c2cccc(CN(C(=O)CCC3CCCC3)C3CCN(Cc4ccccc4)CC3)c2)cc1` [TCMDC-140552] the “% Inhibition” value was 102.7%.
For `CC(=O)Nc1ccc(CN2CCC(CNC(=O)c3cc(-c4cccc(C(F)(F)F)c4)cs3)C2)cc1.O=C(O)C(F)(F)F` (stereo not shown) [TCMDC-134456], the “% Inhibition” value was 0.3319%.
With `COc1ccccc1C1CCN(C2CCC(NC(=O)/C=C/c3cccc(C(F)(F)F)c3)CC2)CC1` (stereo not shown) [TCMDC-133555] the “% Inhibition” value was -60.89%.
For `NC(=O)c1cnc2cc(-c3ccncc3)cc(Nc3ccc(NC(=O)C4CCCCC4)cc3)c2c1` [TCMDC-135182], the “% Inhibition” value was -67.69%.
`CC(C)Nc1nc(NCCc2cnc[nH]2)nc(NCc2cccc3ccccc23)n1` [TCMDC-139736] was tested, and the “% Inhibition” value was 1.941%.
`CC(=O)NCCNc1cc(N2CCc3ncnc(Nc4ccc(OCc5c(F)cccc5F)c(Cl)c4)c3C2)ncn1` [TCMDC-135455] was tested, and the “% Inhibition” value was 38.09%.
For `COc1ccc(-c2ccc(NC(=O)c3cccc(Cl)c3)cc2)cc1CN1CCN(C)CC1` [TCMDC-132526], the “% Inhibition” value was 82.79%.
For `CC(C)(C)c1ccc(Cn2c(=N)n(CC(=O)c3ccc(-c4ccccc4)cc3)c3ccccc32)cc1` [TCMDC-124030], the “% Inhibition” value was 98.24%.
In the case of `COc1cc2nc(N3CCC(CNCc4ccc(-c5ccc(C(F)(F)F)cc5)cc4)CC3)nc(N)c2cc1OC` [TCMDC-138757], the “% Inhibition” value is reported as 94.11%.
In the case of `NS(=O)(=O)c1cccc(-c2ccc3c(=O)[nH]cnc3c2)c1` [TCMDC-136756], the “% Inhibition” value is reported as 63.64%.
In the case of `COc1ccc(NC(=O)c2ccc(NC(=O)c3ccc(Cl)cc3)cc2)cc1N1CCN(C)CC1` [TCMDC-138188], the “% Inhibition” value is reported as 5.64%.
In the case of `CN1CCC(Oc2ccc(NC(=O)c3ccc4c(=O)n(Cc5ccccc5)cnc4c3)cc2Cl)CC1` [TCMDC-132373], the “% Inhibition” value is reported as -13.59%.
`CC(=O)Nc1nc(C(=O)Nc2ccc(-c3ccc(-c4nc5ccc(F)cc5[nH]4)cc3)cc2)cs1` [TCMDC-136779] was tested, and the “% Inhibition” value was 1.328%.
For `O=C(NC1CCN(c2ccnc(Nc3ccc(F)cc3)n2)C1)c1cc2ccccc2s1` (stereo not shown) [TCMDC-133599], the “% Inhibition” value was 10.95%.
With `O=C(Nc1cccc(CCNCc2ccccc2)c1)Nc1cccc2ccccc12` [TCMDC-141912] the “% Inhibition” value was -6.517%.
In the case of `NC(N)=Nc1nc(-c2cccc(NC(=O)NCc3ccc(OC(F)(F)F)cc3)c2)cs1` [TCMDC-139556], the “% Inhibition” value is reported as 86.49%.
In the case of `CCOC(=O)c1ccc(CC(C)NCC(O)c2cccc(C(F)(F)F)c2)cc1` (stereo not drawn) [TCMDC-131491], the “% Inhibition” value is reported as 8.983%.
For `Fc1ccc2nc(-c3ccc(-c4ccc(CNCCc5cccnc5)cc4)s3)[nH]c2c1` [TCMDC-132875], the “% Inhibition” value was -31.32%.
With `NC1=NC(c2ccccc2)(c2ccccc2)C(=O)N1Cc1ccccc1Br` [TCMDC-136813] the “% Inhibition” value was -33.84%.
With `CCc1cn2c3c(cc(C(=O)N[C@@H](Cc4ccccc4)[C@H](O)CNC(C)(C)c4cccc(OC)c4)cc13)N(C)S(=O)(=O)C2` [TCMDC-135393] the “% Inhibition” value was 41.96%.
With `CC(C)Sc1nc2c(c(=O)n1CCc1ccccc1)C1(CCCC1)Cc1ccccc1-2` [TCMDC-123891] the “% Inhibition” value was -12.92%.
For `CC[C@H](C)CNC(=O)c1ccnc(-c2ccc(CNCCCc3ccccc3)cc2)c1` [TCMDC-134251], the “% Inhibition” value was 81.79%.
In the case of `CNC(=O)c1ccccc1Nc1nc(Nc2ccc(C(=O)O)cc2)ncc1Cl` [TCMDC-133803], the “% Inhibition” value is reported as -5.909%.
For `Cn1c(=O)n(C)c2cc(CNCCNc3ccnc4cc(Cl)ccc34)ccc21` [TCMDC-125236], the “% Inhibition” value was 26.13%.
For `CCCCc1cc(NCc2ccncc2)nc(Nc2ccccc2)n1` [TCMDC-133995], the “% Inhibition” value was 8.477%.
With `Cc1cc(C(=O)NC2CCN(Cc3ccccc3)CC2)ccc1-c1nc2ccc(C(F)(F)F)cc2[nH]1` [TCMDC-140120] the “% Inhibition” value was -4.747%.
With `C=CCn1c(=N)n(CC(O)c2ccc(Cl)c(Cl)c2)c2ccccc21` (stereo not shown) [TCMDC-125726] the “% Inhibition” value was 57.07%.
For `COC(=O)c1cccc(CNCc2ccc(-c3ccc(-c4nc5cc(C(F)(F)F)ccc5[nH]4)s3)cc2)c1.O=C(O)C(F)(F)F` [TCMDC-132958], the “% Inhibition” value was -50.86%.
`c1cc(CNCCc2ccncc2)cc(-c2cccc(-c3nc4ccccc4[nH]3)c2)c1` [TCMDC-132858] was tested, and the “% Inhibition” value was 84.49%.
With `COc1ccc2nccc([C@@H](O)CN3CCC(NCc4ccc5c(c4)NC(=O)C(C)(C)O5)CC3)c2c1` [TCMDC-141097] the “% Inhibition” value was 21.74%.

Source: article PMC4552634, “A New Set of Chemical Starting Points with Plasmodium falciparum Transmission-Blocking Potential for Antimalarial Drug Discovery” (PLoS ONE, 2015)
